This note sets out measurements from PubChem BioAssay.

Values without a mark were called inactive. Active and inactive are the calls of the source.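 Rule for the calls: active = inhibition above the hit cutoff set in the earlier primary screen (cut at about 27% in these data); inactive = the rest.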

Broadly, the inhibition is the relative decrease from the control value, in per cent.

For the experiment, the target named is Protein phosphatase methylesterase 1 (Homo sapiens) (UniProt Q9Y570). The experiment is described as follows: human PME-1 methylesterase inhibition confirmation – biochemical, fluorescence polarization, FP-Rh probe, triplicate (AID 2171).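 Note: 0% = enzyme with DMSO and 100% = wells lacking PME-1.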 The settings on record: recombinant PME-1, FP-Rh probe fluorescence polarization; at 5.9 µM; stronger effect = higher value.
Protein phosphatase methylesterase 1 (Homo sapiens), sequence (Q9Y570 whole entry, looked up): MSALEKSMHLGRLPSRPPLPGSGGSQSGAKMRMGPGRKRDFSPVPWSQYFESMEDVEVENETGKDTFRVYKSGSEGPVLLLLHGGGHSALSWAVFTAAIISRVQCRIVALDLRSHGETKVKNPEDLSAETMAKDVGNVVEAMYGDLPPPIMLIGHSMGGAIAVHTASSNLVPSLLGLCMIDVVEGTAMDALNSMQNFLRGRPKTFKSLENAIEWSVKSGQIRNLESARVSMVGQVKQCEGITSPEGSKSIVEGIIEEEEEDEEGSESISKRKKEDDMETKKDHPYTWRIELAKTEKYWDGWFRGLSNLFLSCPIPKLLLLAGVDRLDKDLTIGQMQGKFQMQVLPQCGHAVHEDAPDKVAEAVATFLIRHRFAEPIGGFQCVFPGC
Take `N=C1CCC(=N)c2c1c(O)c1ccccc1c2O`: the inhibition was 21.1%.

For `Cc1cc(C)c2[nH]c(O)c(N=NC3=NC(=O)CS3)c2c1`, the inhibition is 32% (active).

On to `CCCCN(CCCC)CCNC(=O)c1cn(CC)c2ccc(S(=O)(=O)N3CCc4ccccc4C3)cc2c1=O`, for which the inhibition was 48.8% (active).

Consider `COc1ccccc1-c1sc2ccccc2c1-c1ccc(C(C)=O)cc1`, for which the inhibition is -9.37%.

As to `O=C(N/N=C/c1c[nH]c2ccccc12)c1sc2ccccc2c1Cl`, the inhibition is 21.7%.

In the case of `CCN(CC)C(=O)CSc1nc2c(sc(=S)n2-c2ccccc2)c(=O)n1Cc1ccco1`, the inhibition was 78.6% (active).

In the case of `Cc1[nH]c(N=Nc2ccccc2)nc1N=Nc1ccccc1`, the inhibition was 55.2% (active).

With `O=C(N/N=C/c1ccc(O)cc1)c1cccc(N/N=C/c2ccc(O)cc2)c1`, the inhibition was 18.8%.

As to `Cc1ccc2sc(NNC(=O)c3cc(=O)c4ccccc4o3)nc2c1C`, the inhibition is 68.1% (active).

For `O=C(O)c1ccc(N/N=C/c2ccc(-c3ccc(Cl)cc3Cl)o2)cc1`, the inhibition was 85.9% (active).

Turning to `COc1cc2nc(Nc3ccc(C)c(Cl)c3)nc(N)c2cc1OC`, the inhibition was 49.4% (active).

For the compound `CCC(=O)Oc1ccc(C/C(=N\O)c2ccc(O)cc2O)o1`, the inhibition was 43% (active).

Turning to `Cc1ccc(-c2c(C(=O)N/N=C/c3c[nH]c4ccccc34)nnn2-c2nonc2N)cc1`, the inhibition was 21.9%.

Regarding `Nc1cc(N)cc(-c2nc3ccccc3[nH]2)c1`, the inhibition was 3.51%.

`O=C1Nc2ccccc2/C1=N\N=C\C1=C(N2CCOCC2)C(=C\c2ccccc2)/CC1`: the inhibition was 24%.

Consider `N#CCC(=O)Nc1ccc(C(=O)OCc2ccccc2Oc2ccccc2)cc1`, for which the inhibition is -74.3%.

With `NNc1nc2cc3c(cc2s1)OCCO3`, the inhibition was 8.82%.

`Cc1ccc(-c2ccccc2NC(=O)CS(=O)CC(=O)Nc2ccc(C)c(Cl)c2)o1` (stereo not given): the inhibition was 0.73%.

For the compound `COc1ccc(NC(=S)Nc2ccc3nsnc3c2)cc1`, the inhibition was 24.3%.

Turning to `COc1ccc2c(c1)cc(C(=O)N/N=C/c1c(O)c(C(=O)O)cc3ccccc13)n2C`, the inhibition is 30% (active).

`CC(C)=CCc1cc(-c2oc3cc(O)cc(O)c3c(=O)c2O)ccc1O`: the inhibition is 36.8% (active).

`CCOc1ccc(NC(=S)Nc2ccc3nsnc3c2)cc1`: the inhibition is 24.1%.

Take `Oc1[nH]c2ccccc2c1N=Nc1nc2ccccc2s1`: the inhibition is 14.1%.

As for `COc1cc2c(cc1NC(=O)c1cccnc1)oc1ccccc12`, the inhibition was 25.8%.

For `C/C(=N\Nc1ccc(C(=O)O)cc1)c1ccc2c(c1)Nc1ccccc1S2`, the inhibition is 30.5% (active).

Take `C/C(=C\c1ccc2c(c1)OCO2)C1Nc2cccc3cccc(c23)N1`: the inhibition is 28.5% (active).

Turning to `O=C(CNc1ccc2ccccc2c1)N/N=C/c1ccc(OC(=O)/C=C/c2ccco2)cc1`, the inhibition is 11.7%.

In the case of `O=C(OCCOCCN=C1NS(=O)(=O)c2ccccc21)c1ccccc1Br`, the inhibition is 5.54%.

For the compound `Cc1cc2c(N)cccc2nn1`, the inhibition was 7.9%.

On to `CCOc1ccc(NC(=O)Nc2ccc3c(c2)N(C)C(=O)CS3)cc1`, for which the inhibition was 14.8%.

Turning to `CCCSc1nnc(NC(=O)c2sc3nc(-c4cccs4)ccc3c2N)s1`, the inhibition was 37.4% (active).

Take `COc1ccc(Nc2cnn(-c3nc4ccccc4s3)c(=O)c2Cl)cc1`: the inhibition is 37.3% (active).

For the compound `CCOc1cc(/C=N/NC(=O)c2cccc([N+](=O)[O-])c2)ccc1OS(=O)(=O)c1ccccc1`, the inhibition is 19.9%.

Turning to `Nc1cc(C(=O)O)c(N)c2c1C(=O)c1ccccc1C2=O`, the inhibition is 96.8% (active).

`Cc1ccc(S(=O)(=O)N2CCOCC2)cc1NC(=O)COC(=O)c1ccccc1OCc1c(C)noc1C`: the inhibition is 16.8%.

In the case of `CC1=NN(c2ccccc2)C(=O)C1N=Nc1cccc(O)c1` (stereo not given), the inhibition was 28.1% (active).

`O=C(NCCc1ccccc1)c1ccc2nc(-c3ccco3)c(-c3ccco3)nc2c1`: the inhibition was 15.6%.

In the case of `Cc1ccc(NC(=O)CS(=O)CC(=O)Nc2ccccc2-c2ccc(C)o2)cc1` (stereo not given), the inhibition was 2.84%.

`COc1cc2cc3c(N)c(C(=O)NCc4ccco4)sc3nc2cc1OC`: the inhibition is 110% (active).

For the compound `COc1cc(NC(=O)c2cc3ccccc3cc2O)c(OC)cc1Cl`, the inhibition was 9.45%.
